Composite z-score data for 36 molecules are collected here from PubChem BioAssay.

The target of the test is Focal adhesion kinase 1 (Homo sapiens) (UniProt Q05397). Description: PTK2 protein binding on printed compound slides – biochemical, small-molecule microarray, 635/667 nm fluorescence, BSA, DTT, primary screen (AID 1130).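 Also: composite of spot emission at 667 nm and signal to noise over triplicate slides.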 The conditions noted are these: 635 nm fluorescence, higher = more signal.
Chain of Focal adhesion kinase 1 (Homo sapiens) (Q05397 whole entry, looked up): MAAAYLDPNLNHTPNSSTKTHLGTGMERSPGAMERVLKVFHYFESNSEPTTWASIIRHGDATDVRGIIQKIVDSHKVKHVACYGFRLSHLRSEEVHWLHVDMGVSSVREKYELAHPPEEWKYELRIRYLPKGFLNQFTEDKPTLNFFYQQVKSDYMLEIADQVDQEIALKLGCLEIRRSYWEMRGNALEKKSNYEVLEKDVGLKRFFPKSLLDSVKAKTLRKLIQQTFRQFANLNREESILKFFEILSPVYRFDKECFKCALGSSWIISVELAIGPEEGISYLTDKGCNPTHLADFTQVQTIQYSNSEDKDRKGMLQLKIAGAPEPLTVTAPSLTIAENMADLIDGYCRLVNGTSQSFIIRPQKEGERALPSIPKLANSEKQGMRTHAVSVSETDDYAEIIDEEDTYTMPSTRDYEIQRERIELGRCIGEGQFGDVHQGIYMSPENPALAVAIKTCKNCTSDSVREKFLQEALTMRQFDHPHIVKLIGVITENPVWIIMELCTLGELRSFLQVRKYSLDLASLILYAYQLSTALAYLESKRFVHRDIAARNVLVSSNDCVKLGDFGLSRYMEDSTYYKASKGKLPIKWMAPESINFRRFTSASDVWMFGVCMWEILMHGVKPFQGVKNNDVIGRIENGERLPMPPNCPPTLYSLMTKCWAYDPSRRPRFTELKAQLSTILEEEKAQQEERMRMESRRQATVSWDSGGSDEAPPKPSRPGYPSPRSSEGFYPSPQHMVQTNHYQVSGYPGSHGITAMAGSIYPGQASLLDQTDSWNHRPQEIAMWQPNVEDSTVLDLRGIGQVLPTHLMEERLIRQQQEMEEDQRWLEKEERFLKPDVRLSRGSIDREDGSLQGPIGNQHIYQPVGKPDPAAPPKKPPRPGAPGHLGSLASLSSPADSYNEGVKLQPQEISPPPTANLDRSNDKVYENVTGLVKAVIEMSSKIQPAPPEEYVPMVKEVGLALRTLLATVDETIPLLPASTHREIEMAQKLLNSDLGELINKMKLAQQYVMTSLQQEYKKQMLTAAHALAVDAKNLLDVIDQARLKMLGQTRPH
`CSCC[C@@H]1NC(=O)CC=C[C@@H](C)COC(=O)[C@H](C)COC1=O` had a composite z-score of -0.697.

Consider `CC1(C)O[C@H]2O[C@H]([C@H](O)CON=C3[C@H]4CCn5c(=O)n(-c6ccccc6)c(=O)n5[C@H]4[C@H](O)[C@@H]4O[C@H]34)[C@H](O)[C@H]2O1`, for which the composite z-score is -0.282.

`COc1cccc([C@H]2Oc3ccc(OC)cc3C(=NO[C@@H](C)c3cc(-c4c(C)cc(C)cc4C)no3)[C@@H]2O)c1`: the composite z-score was -0.364.

Turning to `CC(=O)OC[C@H]1O[C@H](C#CCCc2ccccc2)C=C[C@@H]1OC(C)=O`, the composite z-score was -0.34.

`CC(C)=CCCC(C)=CCON=C1C[C@@H](O)[C@@H](O)[C@@H]2[C@@H]3C(=O)N(C4CCCCC4)C(=O)[C@@H]3CC[C@H]12` came in with a composite z-score of 1.12.

As to `COC(=O)[C@H](C)NC(=O)CCC1CC(OC(=O)NCc2ccc3c(c2)OCO3)CC2(CCCC(COC(=O)NCCc3ccc(Cl)cc3)O2)O1` (stereo partly specified), the composite z-score was found to be 0.142.

The molecule `COC(=O)[C@H](C)NC(=O)CCC1CC(OC(=O)NCCc2ccc(F)cc2)CC2(CCCC(COC(=O)NCC3CCCCC3)O2)O1` (stereo partly specified) showed a composite z-score of 0.178.

Molecule `CCN1C(=O)[C@H]2[C@H]3[C@H](O)[C@H](O)CC(=NO[C@H](C)c4cn([C@H](CO)Cc5ccccc5)nn4)[C@@H]3CC[C@H]2C1=O` gave a composite z-score of 0.454.

Molecule `CCN1C(C)=C(C(=O)OC)[C@@H](c2ccccc2)N2C(=O)[C@](O)(C(=O)OC)CC(C(C)=O)=C12` showed a composite z-score of 0.0644.

For `C=CC[C@@H]1C=C[C@H](ON=C(C)CCN2CCCCc3nc(C)c(C)cc32)[C@@H](CO)O1`, the composite z-score came to 0.499.

The molecule `CC(C)=NOC(C)CN1CCCCc2nc(C)c(C)cc21` (stereo unspecified) had a composite z-score of -0.368.

The molecule `CCOC(=O)[C@H](Cc1ccccc1)NC(=O)CCC1CC(OC(=O)NCCc2ccc(F)cc2)CC2(CCCC(COC(=O)NCCOc3ccccc3)O2)O1` (stereo partly specified) yielded a composite z-score of 0.237.

As for `Cc1ccc(S(=O)(=O)N[C@@H]2COC(=O)CC=C[C@@H](C)[C@H](NS(=O)(=O)c3ccc(C)cc3)COC(=O)[C@H](C)NC(=O)CC=C[C@H]2C)cc1`, the composite z-score was -0.1.

The molecule `CCOC(=O)CCN1C(=O)[C@H]2[C@H]3[C@H](O)[C@H](O)CC(=NOCC(C)C)[C@@H]3CC[C@H]2C1=O` came in with a composite z-score of -0.286.

Molecule `CC(=O)OC[C@H]1O[C@H](CCON=C(C)CCN2CCCc3nc(C)c(C)cc32)C=C[C@@H]1OC(C)=O` showed a composite z-score of 0.835.

Consider `Cc1cc2c(nc1C)CCCCN2CC(O)CN1CCCc2nc(-c3ccc(Br)cc3)ccc21` (stereo unspecified), for which the composite z-score is 0.171.

Consider `CC(C)(C)N1C(=O)[C@H]2[C@@H]3C(=CC[C@H]2C1=O)C(=O)[C@H]1O[C@H]1[C@H]3O`, for which the composite z-score was -0.339.

`CC(CCN1CCCc2nc(C)c(C)cc21)=NOC[C@@H](C)[C@H](OCc1ccccc1)C(C)C` showed a composite z-score of -0.0748.

In the case of `CON=C(C)CCC(=O)OC[C@H]1O[C@H](C#Cc2ccccc2)C=C[C@@H]1Oc1ccc(C)cc1`, the composite z-score was 0.122.

In turn, `C[C@@H]1CC[C@@H](C(=O)O)N[C@H]1c1cccc(N2CCOCC2)c1` showed a composite z-score of 0.455.

Regarding `O=C1C2=CC[C@H]3C(=O)N(C4CCCCC4)C(=O)[C@H]3[C@H]2[C@H](O)[C@@H]2O[C@H]12`, the composite z-score is -0.504.

Molecule `CCOC(=O)[C@H](Cc1ccccc1)NC(=O)CCC1CC(OC(=O)NCCc2ccc(F)cc2)CC2(CCCC(COC(=O)NCc3cccc(C(F)(F)F)c3)O2)O1` (stereo partly specified) yielded a composite z-score of 0.31.

`O=C1[C@H]2[C@H]3[C@H](O)[C@H](O)CC(=NO[C@@H]4O[C@H](CO)[C@@H](O)[C@H](O)[C@H]4O)[C@H]3CC[C@H]2C(=O)N1C[C@@H]1CCCO1` gave a composite z-score of -0.159.

In turn, `CC(CCC(=O)OC[C@H]1O[C@H](C#Cc2ccccc2)C=C[C@@H]1Oc1ccc(C)cc1)=NOC[C@@H](C)[C@H](OCc1ccccc1)C(C)C` came in with a composite z-score of -0.502.

In the case of `C[C@@H]1CC[C@H]2C(=O)OC(Cc3ccccc3)CN2[C@H]1c1ccc(Br)cc1` (stereo partly specified), the composite z-score was -0.0103.

`COC(=O)CC=C[C@@H](C)[C@@H](C=NOC[C@@H](O)COCc1ccco1)OC` came in with a composite z-score of -0.354.

The molecule `CCc1cc2c(nc1CC)CCN(CCC(C)=NOC[C@@H](C)[C@H](OCc1ccccc1)C(C)C)C2` showed a composite z-score of -0.846.

Take `O=C1C2=CC[C@H]3C(=O)N(C[C@@H]4CCCO4)C(=O)[C@H]3[C@H]2[C@H](O)[C@@H]2O[C@H]12`: the composite z-score came out at 0.146.

With `CCOC(=O)CCN1C(=O)[C@H]2[C@H]3[C@H](O)[C@H](O)CC(=NNC(=O)OCC)[C@H]3CC[C@H]2C1=O`, the composite z-score is 0.276.

`COc1ccc2c(c1)O[C@@H](c1cccc(C(F)(F)F)c1)[C@H](O)C2=O`: the composite z-score stood at 0.0103.

On to `COC(=O)CC=C[C@@H](C)[C@@H](C=NOC(C)CN1CCCCc2nc(C)c(C)cc21)NS(=O)(=O)c1ccc(C)cc1` (stereo partly specified), for which the composite z-score turned out to be 0.0646.

`CCOC(=O)[C@H](Cc1ccccc1)NC(=O)CCC1CC(OC(=O)NCc2cccc3ccccc23)CC2(CCCC(COC(=O)NCCc3ccccc3OC)O2)O1` (stereo partly specified): the composite z-score was 0.201.

For the molecule `O=C1C=C[C@@H](O)[C@@H]2[C@@H]3C(=O)N(c4cccc(Oc5ccccc5)c4)C(=O)[C@@H]3CC[C@@H]12`, the composite z-score was -0.183.

As for `O=C1C=C[C@@H](O)[C@@H]2[C@@H]3C(=O)N(Cc4ccccc4)C(=O)[C@@H]3CC[C@@H]12`, the composite z-score worked out at 0.168.

In turn, `COC(=O)[C@H](C)NC(=O)CCC1CC(OC(=O)NCc2ccc3c(c2)OCO3)CC2(CCCC(COC(=O)NCc3ccccc3)O2)O1` (stereo partly specified) came in with a composite z-score of -0.0996.

Molecule `COc1ccc(COC(=O)NN=C2C[C@@H](O)[C@@H](O)[C@@H]3[C@@H]4C(=O)N(C(C)(C)C)C(=O)[C@@H]4CC[C@@H]23)cc1` gave a composite z-score of -0.14.
